# Among all 53,000 compounds or so, about 900 (1.7%) showed an effect of 50% or more. The sample as a whole holds a higher share of strong results than the screen did.
# System: Mycobacterium tuberculosis
# Assay: Cornell - Phenotypic assay to identify agents that inhibit growth of Mycobacterium tuberculosis
# Assay type: functional
# Parameters: scale not given: direction of the effect not stated beside the values
# Conditions: 10 mM as filed; unlikely as a test dose
row,Structure (SMILES),Percent Effect
1,CC(C)Cc1cc(NC(=O)c2n[nH]c3ccccc23)n(C)n1,15.6%
2,Cc1cc(NC(=O)C2CCN(c3ncccc3C#N)CC2)no1,-28.06%
3,Cc1ccc(Cl)cc1N1CCN(CC(=O)NCc2ccco2)CC1,15.76%
4,COc1ccc(C2CC(=O)Nc3nc(N4CCOCC4)sc32)cc1 (centres undefined),22.64%
5,CCCC(C#N)NC(=O)c1cc(Br)c2c(c1)OCCO2 (centres undefined),14.39%
6,COc1ccc(OCc2cc(C(=O)N3CCCCO3)n[nH]2)c(Cl)c1,106.4%
7,O=C(N1CCOCC1)n1cnc2ccccc21,14.08%
8,CC(C)NC1CCN(CCc2ccc3c(c2)CCO3)CC1,56.74%
9,COc1ccc(NC(=O)C(c2ccc(OC)cc2)N2CCOCC2)cc1 (centres undefined),-0.3618%
10,COc1cccc(N2CCC(CNC(=O)NCc3ccco3)C2)c1 (centres undefined),-31.24%
11,COc1ccccc1CCN(C)C(C)c1nc(-c2cccnc2)no1 (centres undefined),-40.91%
12,O=c1cc(CN2CCCC2)nc2n1CCCN(CC1CC1)C2,-16.69%
13,CN(Cc1nc2ccccc2o1)CC1CCCN1c1cccnn1 (centres undefined),-25.78%
14,CC(C)N1CC2(CCCN(c3ccnc4ccccc34)C2)CCC1=O (centres undefined),17.47%
15,CCCC(=O)N(CCCN1CCOCC1)c1nc2c(C)ccc(Cl)c2s1.Cl,110.2%
16,Cc1nn2c(N3CCC(O)C3)cc(-c3ccccc3)nc2c1C (centres undefined),16.78%
17,COc1cccc(NC(=O)C2CC(=O)n3cnnc3S2)c1 (centres undefined),106.8%
18,Cc1cnc(C(=O)N2CCN3C[C@H](OCc4cccnc4)C[C@H]3C2)cn1,-31.84%
19,CNC(=O)c1coc(-c2csc(C)n2)c1,11.85%
20,Cc1cc(-c2cnc(NC3CCCC3)nc2-c2ccoc2)on1,81.21%
21,CC(C)Cc1cc(NC(=O)c2ccccc2F)n(C)n1,11%
22,CCOCCC1(CNC(=O)c2ccsc2)CCC1,23.41%
23,COc1ccccc1OCCN(C)c1cc(C)nc(N)n1,-1.717%
24,CC1CCCN(c2ncc(-c3ccccc3F)c(-c3nccn3C)n2)C1 (centres undefined),50%
25,O=C(NCCc1ccccc1)NCCN1CCC(c2cccs2)CC1,45.08%
26,NC(=O)c1cn2cc(-c3ccccc3Cl)n(CC3CC3)c(=O)c2n1,14.04%

row,Structure (SMILES),Percent Effect
1,Cc1nc(C2CCCNC2)cc(N(C)CCc2ccccc2)n1 (centres undefined),0.6184%
2,CCCOc1cc(F)ccc1NC(=O)NCc1noc(C)n1,7.548%
3,Cn1cccc1C(O)CNC(=O)c1ccc(F)c(F)c1 (centres undefined),19.39%
4,Cc1ncc(CN(C)C)c(C2CCCN2c2ncccn2)n1 (centres undefined),3.651%
5,Cc1nc2sccn2c1CN(CCCN(C)C)Cc1ccccn1.O=C(O)CC(O)(CC(=O)O)C(=O)O,51.28%
6,Cc1cc(NC(=O)Cc2ccccc2O)c[nH]c1=O,77.58%
7,CN1CCC(NC(=O)Nc2ccc(F)c(Br)c2)C1=O (centres undefined),-9.143%
8,CCNC(=O)CCc1c(C)nc2cc(O)nn2c1C,3.574%
9,CC(=O)OC1CN(c2nc3c(C(F)(F)F)cccc3s2)C1,5.311%
10,Cc1ccc(Oc2cc(CN)ccn2)cc1C.Cl,-26.7%
11,Cc1cc(NC2CCCN(Cc3ccc(F)cc3)C2)n2nc(C)cc2n1 (centres undefined),55.74%
12,O=C(CNc1cc2c(cc1Cl)OCCCO2)NCc1ccc(F)cc1,-2.409%
13,CCc1nc(C2CCCN2C(=O)c2cc(Cl)c[nH]2)no1 (centres undefined),23.06%
14,CNS(=O)(=O)c1cc(C(=O)NC2CCOc3ccccc32)cc(C)c1C (centres undefined),-0.5765%
15,CC(C)C(=O)NCCc1cc2nc(-c3ccncc3)ccn2n1,-48.83%
16,COc1ccc2c(c1)OCC(Cc1cc(C(=O)N3CCCC3)ccn1)C2 (centres undefined),3.952%
17,Cc1ccc(CN2CCC3(CC2)C(=O)Nc2ccccc23)s1.O=C(O)C(F)(F)F,18.05%
18,Nc1ncc(-c2ccc(Cl)cc2)c(C2CCCNC2)n1 (centres undefined),-8.441%
19,Cc1noc(CN(CCO)Cc2cc(Br)ccc2F)n1,29.28%
20,c1cc(CN2CCCC2c2noc(C3CC3)n2)on1 (centres undefined),-61.35%
21,CNc1c(NCc2ccco2)c(=O)c1=O,-73.54%
22,COc1ccc(OC)c(C2CCN(Cc3nc(C)n4ccccc34)C2)c1 (centres undefined),51.45%
23,CCn1nccc1CN(C)C(=O)Cn1nc(C)c(C)c1C,1.975%
24,COc1cc(CC2CC(C(N)=O)=NO2)cc2c1OCO2 (centres undefined),13.11%
25,CN(CC(=O)NC1(C)CCS(=O)(=O)C1)Cc1ccc(Br)cc1 (centres undefined),-6.576%
26,CCCn1ncc(-c2ccnc(NC3CC(C)(C)NC(C)(C)C3)n2)c1C,-32.04%

row,Structure (SMILES),Percent Effect
1,COc1ccc(C(=O)NCCC(N)=O)c(I)c1,-0.6619%
2,CS(=O)(=O)N1CCN(c2cc(N3CCCC3CO)ncn2)CC1 (centres undefined),0.6089%
3,COC(=O)COn1c(SCC(=O)OC)nc2ccccc2c1=O,102.5%
4,CCOc1cccc2c1OCC(C(=O)NS(=O)(=O)Cc1ccccc1)=C2,106.8%
5,O=C(c1cc[nH]n1)N1CCc2c(nc(N3CCCCC3)[nH]c2=O)C1,11.2%
6,CC1(C)OC(=O)N(CC(=O)N2CCC(c3ccccc3F)C2)C1=O (centres undefined),22.76%
7,CC(=O)N1CCCC(c2ccc(C(=O)NC3CCCC3)cn2)C1 (centres undefined),-27.02%
8,Cc1cc(CC(C)Nc2nc(-c3cccnc3)nc3c2CNC3)[nH]n1 (centres undefined),-19.02%
9,N#Cc1ccc(NC2CCN(c3ncccn3)CC2)cc1Cl,33.47%
10,CCOCC(O)CN1CCN(C(=O)c2ccncc2)CC1 (centres undefined),18.36%
11,CC(C)CC(=O)N1CC(=O)c2sc(NCCc3ccccc3)nc2C1,-41.09%
12,COc1ccc(N(c2ccccc2)c2ccc(C(=O)O)s2)cc1,73.26%
13,CC(N)Cc1ccccc1Sc1ccccc1.O=C(O)/C=C\C(=O)O (centres undefined),13.46%
14,CN1CCC(NC(=O)Nc2ccc(F)c(-n3cccc3)c2)C1=O (centres undefined),84.66%
15,NS(=O)(=O)c1ccc(N2CCN(CCCc3cn[nH]c3)CC2)cc1,-32.06%
16,Cc1nc(C)n(CC2CCCN(c3ncnc4ccccc34)C2)n1 (centres undefined),-29.18%
17,O=C1CC(c2ccccc2)c2c(c(C(=O)O)cn2-c2ccccc2)N1 (centres undefined),15.99%
18,O=C(CSC1CCc2ccccc2NC1=O)NCCc1ccc(O)cc1 (centres undefined),-13.35%
19,CNC(=O)C1CN(Cc2ccc(C#N)cc2F)c2ccccc2O1 (centres undefined),105.9%
20,COc1cc(Oc2ccc(C#N)cn2)ccc1CN1CCCC1,27.7%
21,CCC(C)NC(=O)Nc1cccc(OCCCC#N)c1 (centres undefined),-0.4736%
22,CCC(C)CNc1ccc2oc(COC)nc2c1 (centres undefined),35.01%
23,COc1cc(C2Nc3cc(Cl)ccc3C3=NCCN32)cc(OC)c1OC (centres undefined),-27.36%
24,CN1CC2(CCCN(CCOCc3ccccc3)C2)OC1=O (centres undefined),17.75%
25,COc1cc(CN2CCCC2)ccc1OC12CCCN(CC1)C2 (centres undefined),6.74%
26,CCOc1ccccc1C(=O)N1CC(=O)N(C2CCC2)CC(O)C1 (centres undefined),12.12%

row,Structure (SMILES),Percent Effect
1,Cc1ccc(NC(=O)c2coc(C)n2)c(C)c1,2.34%
2,COC(=O)c1cnc(C(=O)N(c2ccc(OC)c(F)c2)C(C)C)cn1,77.94%
3,CC(C)C(NC(=O)N1CCN(c2ccc(Cl)cc2)CC1)C(=O)NC1CC1 (centres undefined),93.48%
4,Cc1nnsc1C(=O)NCCNS(=O)(=O)c1cccs1,-32.34%
5,Cc1cc(C(C)(O)CNC(=O)C2(C)CCCC2)c(C)o1 (centres undefined),32.83%
6,Cc1cc2c(=O)n(CCOCCO)cnc2s1,14.22%
7,COc1cccc(-c2noc3c2CN(c2nc(C)ncc2C)CC3)c1,77.03%
8,NS(=O)(=O)c1cccnc1NCc1ccco1,9.166%
9,Cc1nc(N(C)C)nc(C)c1NS(=O)(=O)c1ccc(OC(F)(F)F)cc1,21.9%
10,CC(C)C1SCC(=O)Nc2c1c(O)nn2C1CCCCC1 (centres undefined),13.37%
11,Cc1cc(=O)[nH]c(-n2nc(C)c(CCC(=O)NCc3cccs3)c2C)n1,13.95%
12,COC(=O)C(CCSC)NC(=O)Cc1c(C)nn(-c2ccccc2)c1C (centres undefined),87.19%
13,N#Cc1cc2c(nc1O)CCCCC2,-24.16%
14,O=C(c1cnccn1)N1CCC(Oc2ncccc2Cl)CC1,13.63%
15,Cc1noc(C)c1CNC(=O)NCCC(=O)N1CCCc2ccccc21,-5.48%
16,Cc1cc(NCc2ccco2)nc2[nH]nc(N)c12,73.02%
17,O=C(NCc1ccnc(OCC2CC2)c1)C1COc2ccccc2O1 (centres undefined),12.77%
18,Cc1nn(C)c2nc(N(CCN(C)C)C3CCCC3)sc12,19.35%
19,CS(=O)(=O)N1Cc2ccnn2CC(C(=O)NCc2cccnc2)C1.O=C(O)C(F)(F)F.O=C(O)C(F)(F)F (centres undefined),-34.93%
20,CC(C)C1SCC(=O)Nc2c1cnn2C(C)C (centres undefined),18.65%
21,CS(=O)(=O)NCCCNC(=O)c1cnc(-c2ccsc2)s1,-10.19%
22,CCOCCOC(C)C(=O)Nc1nccn1Cc1ccccc1 (centres undefined),4.045%
23,O=S(=O)(NC1CCCCC12OCCO2)c1cc(Cl)cc(Cl)c1 (centres undefined),16.3%
24,Cc1cc(C)nc(N2CCC(Cn3cc(C(N)=O)cn3)CC2)n1,-23.62%
25,Cc1ccc(-c2cc(N)c(=O)n(C(C)C(=O)NC(C)C)n2)o1 (centres undefined),26.87%
26,COc1cc(CNCc2c(C)nn(C)c2N(C)C)ccn1,97.38%

# Source: ChEMBL document CHEMBL3988442, “University of Dundee, Small-Polar-MMV Screening Library” (2021)
